Assay outcomes: PubChem BioAssay, National Center for Advancing Translational Sciences (NCATS)
ALOX15B inhib: blocks human 15-lipoxygenase 2 activity; O15296; purified 15hLO-2, xylenol orange hydroperoxide absorbance; Potency, µM (highest dose often 57.1 µM), without a hit: top-dose activity change, negative = inhibition, usual class: inhibitors; 110,000 tested, 0.56% active; AID 881; further: potency means the concentration at half of the fitted maximal effect; nearly all actives have a fitted effect of over 60% in size
Target sequence (O15296 whole entry, looked up): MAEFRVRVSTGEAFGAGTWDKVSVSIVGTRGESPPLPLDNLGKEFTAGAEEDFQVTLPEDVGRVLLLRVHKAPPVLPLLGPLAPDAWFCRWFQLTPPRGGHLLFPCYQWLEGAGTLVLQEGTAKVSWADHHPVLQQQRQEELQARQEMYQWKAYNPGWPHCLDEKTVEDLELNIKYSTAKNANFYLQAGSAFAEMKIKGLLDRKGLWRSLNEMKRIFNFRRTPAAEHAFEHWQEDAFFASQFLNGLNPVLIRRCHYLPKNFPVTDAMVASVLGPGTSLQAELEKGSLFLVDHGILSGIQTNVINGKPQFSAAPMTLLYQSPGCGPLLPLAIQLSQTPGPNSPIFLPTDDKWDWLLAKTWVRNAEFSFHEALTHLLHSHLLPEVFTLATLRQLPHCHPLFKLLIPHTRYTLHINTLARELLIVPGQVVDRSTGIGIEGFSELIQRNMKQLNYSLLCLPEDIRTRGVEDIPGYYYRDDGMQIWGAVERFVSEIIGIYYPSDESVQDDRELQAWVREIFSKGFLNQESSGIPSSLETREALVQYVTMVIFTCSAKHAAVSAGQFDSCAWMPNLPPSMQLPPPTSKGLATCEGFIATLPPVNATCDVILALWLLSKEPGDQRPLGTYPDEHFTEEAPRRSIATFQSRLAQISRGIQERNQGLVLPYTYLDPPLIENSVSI
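Read-out: hydroperoxide product oxidises ferrous iron, measured as xylenol orange complex via the 573-to-405 nm absorbance ratio after 30 min. Reaction: 50 nM enzyme, 15 min compound preincubation, 45 uM arachidonic acid, 90 min RT, Hepes pH 7.5 with Triton X-100.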
12-hLO inh: blocks human 12-lipoxygenase activity; P18054; purified 12-hLO, xylenol orange hydroperoxide absorbance; Potency, µM (doses to about 57.1 µM), for inactives: at the top dose activity change, negative = inhibition, hits mostly inhibitors; 150,000 tested, 0.12% active; further: potency means the concentration at half of the fitted maximal effect; nearly all actives have a fitted effect of over 55% in size
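Purified human 12hLO (150 nM), preincubated 15 min with compound, then 40 uM arachidonic acid for 30 min, room temperature, Hepes pH 7.0 with 0.01% Triton X-100. Hydroperoxide detected by ferrous iron/xylenol orange; 573/405 nm absorbance ratio gives reaction progress.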
PNC assembly inh: perinucleolar compartment assembly inhibition; 140,000 tested, 3.1% active; PC3M PTB-GFP, PNC prevalence imaging, 16 h; stronger effect = lower value; activity change (PNC), negative = inhibition, % at 10 µM;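 active means readout at or below -70, meaning at least 70% loss of cells showing the perinucleolar compartment, a nuclear body marking cancer cells; inconclusive means readout between -30 and a set limit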;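 further: plate controls were DMSO wells for no effect and camptothecin positive control wells for full effect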
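Compounds are pinned in duplicate onto adhered PC3M cells stably expressing GFP-tagged PTB and incubated 16 h at 37 C. Cells are then fixed, nuclei stained with Hoechst, and PNC-positive cells counted.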
Starred values were filed as active, the others as inactive; [ ] = remark or other dose. The list is not random: actives were taken first. Their share in the collection is about 3.2%. Unless noted, the call rests on the fitted dose curve; in most records, active means well fitted curve in the direction sought with a large enough effect; inconclusive means small, poorly fitted or top-dose-only effect, or another doubt; inactive means no such curve, though single readings can be large; an effect the other way counts as inactive or inconclusive. Unless noted, on the % scale 0 is the no-effect control and ±100 the full control effect.

Screening Cc1onc(-c2c(Cl)cccc2Cl)c1C(=O)NC(C)(C)CO returned ALOX15B inhib 6%, 12-hLO inh -3% and PNC assembly inh 0.
CCC(=O)NC(=S)Nc1ccccc1C(=O)NC1CCCCC1 was read as 12-hLO inh 0% and PNC assembly inh 27.
`Cc1ccc(OC(C)c2nnc(N)s2)cc1Cl` (stereo unspecified) gave ALOX15B inhib 6%, 12-hLO inh -2% and PNC assembly inh -14.
Screening Cc1cccc(CNc2ccnc(-c3cccc(C#N)c3)n2)c1 returned ALOX15B inhib 34%.
`COc1ccc(Br)cc1/C(C)=N/NC1=NCCN1` gave ALOX15B inhib 18%, 12-hLO inh 3% and PNC assembly inh -17.
N=C(N)SCc1ccccn1 was read as 12-hLO inh -5% and PNC assembly inh -91*.
CC1(C)CC(=O)c2cc(NC(=O)c3ccccc3)c(=O)oc2C1 was read as 12-hLO inh 1% and PNC assembly inh 0.
`COc1ccc(-c2cc(C(=O)NCCCn3ccnc3)no2)cc1OC` gave ALOX15B inhib 7%, 12-hLO inh 0% and PNC assembly inh -2.
`COc1ccccc1N1CCN(CC(=O)c2ccc3ccn(C(C)=O)c3c2)CC1` gave ALOX15B inhib -3%, 12-hLO inh -6% and PNC assembly inh -11.
COc1ccc(NC(=O)CSc2ccccc2)cc1S(=O)(=O)N1CCCCC1 was read as 12-hLO inh -1% and PNC assembly inh -81*.
For COc1ccc(NC(=O)c2cc(-c3ccccc3)nc3c2c(C)nn3-c2ccccc2)c(OC)c1 the results were 12-hLO inh -2% and PNC assembly inh -89*.
`NC(=S)NNC(=O)Nc1ccc(Cl)c(Cl)c1` gave 12-hLO inh -8% and PNC assembly inh 27.
CCOc1ccc(-n2c(=S)sc3c(=O)[nH]c(SCC(=O)NC(C)CC)nc32)cc1 (stereo unspecified) was read as ALOX15B inhib -9%, 12-hLO inh -4% and PNC assembly inh -83*.
For Cc1ccc(C(=O)Nc2ccc(N3CCOCC3)cc2)cc1 the results were ALOX15B inhib 3%, 12-hLO inh -5% and PNC assembly inh inconclusive.
Screening CCSc1nnc(NC(=O)[C@@H](NC(=O)c2cccc(C)c2)C(C)C)s1 returned 12-hLO inh -3% and PNC assembly inh 7.
For Cc1cc(=O)oc2cc(NC(=O)c3cc4ccccc4o3)ccc12 the results were ALOX15B inhib inconclusive, 12-hLO inh -7% and PNC assembly inh 30.
`c1ccc2nc3c(nc2c1)sc1nc2ccccc2n13` gave ALOX15B inhib -4%, 12-hLO inh 1% and PNC assembly inh -14.
For O=C(Nc1cccc(F)c1)c1ccc(-c2ccccc2C(F)(F)F)o1 the results were 12-hLO inh 2% and PNC assembly inh -10.
`CC(C)(C)OC(=O)N/N=C/c1c[nH]c2ccccc12` gave 12-hLO inh -1% and PNC assembly inh -109*.
NC(=O)c1cc2cc(Cl)ccc2oc1=Nc1cccc(C(F)(F)F)c1 was read as 12-hLO inh 3% and PNC assembly inh 7.
COC(=O)c1ccc(NC(CC(C)C)C(=O)OC)c([N+](=O)[O-])c1 (stereo unspecified) was read as 12-hLO inh -6% and PNC assembly inh -119*.
`COCCOC(=O)C1=C(C)Nc2cc(=O)[nH]c(=O)n2C1c1cccc([N+](=O)[O-])c1` (stereo unspecified) gave 12-hLO inh -5% and PNC assembly inh -109*.
O=C(N/N=C/c1c(F)cccc1Cl)c1ccc(Cn2cc(Br)cn2)o1 was read as 12-hLO inh -2% and PNC assembly inh -114*.
For CC(=O)c1ccc(NC(=O)CSCCO)cc1 the results were ALOX15B inhib -2%, 12-hLO inh -1% and PNC assembly inh 5.
CCOCCCNC(=O)Cn1ncc2c(=O)oc3ccccc3c21 was read as 12-hLO inh 0% and PNC assembly inh -12.
Screening O=C(NNC(=O)c1ccccc1Br)c1ccc(Cl)cc1 returned ALOX15B inhib -15%, 12-hLO inh -8% and PNC assembly inh 97.
Screening CCC1(CC)N([O-])C(C)=C(c2ccccc2)[N+]1=O returned ALOX15B inhib -4%, 12-hLO inh -1% and PNC assembly inh 8.
For CCN(CC)CCCNC(=O)c1cc(Sc2nnc(C)s2)nc2ccccc12 the results were 12-hLO inh 4% and PNC assembly inh inconclusive.
For CC1=CN2C(=NC(=O)CC2(C)C(=O)N(CC(=O)NC2CCCC2)c2ccccc2C)C=C1 (stereo unspecified) the results were 12-hLO inh -1% and PNC assembly inh -100*.
For COc1ccc(S(=O)(=O)N(C)CC(=O)Nc2ccc3c(c2)OCO3)cc1 the results were ALOX15B inhib 2%, 12-hLO inh -4% and PNC assembly inh inconclusive.
`CC12CCC(c3c(C(=O)O)nn(-c4ccccc4)c31)C2(C)C` (stereo unspecified) gave ALOX15B inhib 3%, 12-hLO inh 2% and PNC assembly inh -127*.
For Cc1cccc(N2C(=O)c3cccc4c(N5CCCCC5)c([N+](=O)[O-])cc(c34)C2=O)c1C the results were 12-hLO inh -2% and PNC assembly inh inconclusive.
Screening CCC1CCCCN1C(=O)CSc1nnc(-c2ccc3c(c2)OCCO3)o1 (stereo unspecified) returned ALOX15B inhib 0%, 12-hLO inh -5% and PNC assembly inh -107*.
Screening Cc1ccc(N(C(=O)CCl)C(C(=O)NC2CCCCC2)c2cccnc2)cc1C (stereo unspecified) returned 12-hLO inh 1% and PNC assembly inh inconclusive.
For CC(C)n1c(SCC(=O)Nc2nc3c(s2)CCCC3)nc2c1c(=O)n(C)c(=O)n2C the results were 12-hLO inh -1% and PNC assembly inh -100*.
FC(F)(F)c1ccc(CN2C[C@@H]3C(c4ccc(C(F)(F)F)cc4)C4(c5ccccc5)CC3(C4)[C@H]2c2ccccc2)cc1 (stereo partly specified) was read as ALOX15B inhib 17% and 12-hLO inh -2%.
O=C(CSc1nnc(CCCOc2ccc(Cl)cc2Cl)o1)Nc1ccc(C(=O)O)cc1 was read as 12-hLO inh 4% and PNC assembly inh -86*.
Cc1ccc(C(=O)Nc2cccc(C(=O)O)c2)cc1 was read as ALOX15B inhib 1%, 12-hLO inh 1% and PNC assembly inh 38.
Cc1ccc(S(=O)(=O)N2c3ccccc3OCC2C(C)(C)C)cc1 (stereo unspecified) was read as 12-hLO inh 3% and PNC assembly inh -100*.
CCOc1ccc(NC(=S)Nc2ccc(OC(F)(F)F)cc2)cc1 was read as 12-hLO inh -10% and PNC assembly inh 38.
For COc1ccc(C(=O)O)c(O)c1OC the results were ALOX15B inhib -6% and 12-hLO inh -2%.
Screening O=C1c2c(O)cc(O)cc2O[C@@H](c2ccc(O)c(O)c2)[C@H]1O returned ALOX15B inhib -13% and 12-hLO inh inconclusive.
